We go through 16 compounds from the supplement of paper PMC8253809.

The test system of this assay is SUDIPGVI (diffuse intrinsic pontine glioma line)
As to the kind of experiment: growth inhibition (% activity, log2 RLU normalised to DMSO / staurosporine); higher = more growth inhibition. Conditions: 33 µM. The essentials:
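Approved drugs, at a single final concentration of about 33 μM, were applied in triplicate to pHGG cell lines and H9-derived neural stem cells for 7 days at 37 °C, 5% CO2. The growth-inhibition value is the replicate median of log2-transformed CellTiter-Glo luminescence normalised per plate to % activity between solvent and positive control wells.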
Turning to `C#C[C@]1(O)C=C[C@H]2[C@@H]3CCC4=CC(=O)CC[C@@H]4[C@H]3CC[C@@]21CC`, the growth inhibition was found to be 1.89%.

As to `NCC(O)c1ccc(O)cc1` (stereo unspecified), the growth inhibition is -3.26%.

Consider `COc1ccc(OC)c(C(O)C(C)N)c1` (stereo unspecified), for which the growth inhibition was 3.12%.

In the case of `CC(C)c1c(CN(C)C(C)Cc2ccccc2)n(C)n(-c2ccccc2)c1=O` (stereo unspecified), the growth inhibition is -1.33%.

Take `Cc1cccc(C)c1NC1=NCCCS1`: the growth inhibition is -4.55%.

Turning to `CN(C)C1C(=O)C(C(N)=O)=C(O)C2(O)C(=O)C3=C(O)c4c(O)cccc4C(C)(O)C3CC12` (stereo unspecified), the growth inhibition was -2.69%.

As to `Nc1nc(N)nc(NC2CC2)n1`, the growth inhibition is 2.19%.

Turning to `C=CC[C@]1(O)CC[C@H]2[C@@H]3CCC4=CC(=O)CCC4=C3C=C[C@@]21C`, the growth inhibition is 1.88%.

Turning to `COc1ccc(C(=O)N2CCCC2=O)cc1`, the growth inhibition was -5.15%.

In the case of `N[C@@H]1C[C@H]1c1ccccc1.N[C@H]1C[C@@H]1c1ccccc1`, the growth inhibition worked out at 3.88%.

Regarding `Cn1c(CCCC(=O)O)nc2cc(N(CCCl)CCCl)ccc21`, the growth inhibition came to 1.43%.

On to `C[C@]12CC[C@H](O)CC1=CC[C@@H]1[C@@H]2CC[C@]2(C)C(=O)CC[C@@H]12`, for which the growth inhibition is 3.47%.

`C[C@@H]1O[C@@H](O[C@H]2C[C@@H](O)[C@]3(CO)[C@H]4[C@H](O)C[C@]5(C)[C@@H](C6=CC(=O)OC6)CC[C@]5(O)[C@@H]4CC[C@]3(O)C2)[C@H](O)[C@H](O)[C@H]1O`: the growth inhibition worked out at 37.7%.

As for `CCC1=C[C@H]2CN3CCc4c([nH]c5ccccc45)[C@](C(=O)OC)(C2)[C@H]13`, the growth inhibition was -1.41%.

With `C[C@]12CC[C@H]3[C@@H](CC[C@@]45O[C@@H]4C(O)=C(C#N)C[C@]35C)[C@@H]1CC[C@@H]2O`, the growth inhibition was -0.488%.

Take `CCCCCCCCCCCCCCCC[n+]1ccccc1`: the growth inhibition came out at 62.8%.
